Compound activity deposited in PubChem by National Center for Advancing Translational Sciences (NCATS).
IL1B secr inh = inflammasome signaling inhibition, IL-1 beta readout; THP-1 LPS/ATP IL-1B secretion, AlphaLISA, 16 h; hits give low values; activity change, % at 57.5 µM; hit rate 4.7% among 360,000; in the data active = activity change below about -50%; inconclusive = mostly about -30% to -49%
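THP-1 cells pretreated 1 hr with compounds (up to 57.5 uM final), then stimulated with LPS (250 ng/mL final) plus ATP (1.25 mM final); secreted IL-1B measured by AlphaLISA after 16 hr, decreased signal indicating inhibition.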
DT40 TDP1 CPT = DT40-hTDP1 cell growth loss with CPT; chicken DT40 Tdp1-/-;hTDP1 cells + 20 nM CPT, ATP luminescence, 48 h; Potency, µM (doses to about 46.2 µM), inactives show at the top dose activity change, negative = growth inhibition, hits mostly inhibitors; hit rate 12% among 420,000; AID 686979; note: potency is the fitted concentration of half-maximal effect; nearly all actives have a fitted effect of over 55% in size
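Cell growth measured by CellTiter-Glo luminescence after a minimum 48 h, 37 C compound exposure with 20 nM CPT in Tdp1-knockout DT40 cells stably expressing hTDP1, seeded 400/well; qHTS titration format.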
ELG1 repair inh = blocks ELG1-dependent DNA repair in HEK293T cells; Potency, µM (series often up to 46.1 µM), for the others: at the top dose activity change, negative = inhibition, hits mostly inhibitors; AID 504467; HEK293T ELG1-luciferase reporter, luminescence, 16 h; DNA damage induced by 5-fluorouridine; hit rate 2.3% among 330,000; note: potency is the fitted concentration of half-maximal effect; nearly all actives have a fitted effect of over 55% in size
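DMSO vehicle served as the neutral condition. Each well held 2,000 cells given 5-fluorouridine plus compound; after 16 hr at 37 °C/5% CO2, ONE-Glo was added and luciferase measured 30 min later.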
VP16 counter = Gal4-VP16 reporter inhibition counter-screen | Drosophila S2 Gal4-VP16 UAS-luciferase, luminescence, 20 h | Potency, µM (series often up to 53.6 µM), for inactives: top-dose activity, negative = inhibition, hits mostly inhibitors | hit rate 3.5% among 310,000;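 note: Gal4-VP16 expression switched on by copper sulfate through the metallothionein promoter; potency is the fitted concentration of half-maximal effect; nearly all actives have a fitted effect of over 50% in size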
RORg inh = blocks mouse ROR gamma transcriptional activity; P51450; Drosophila S2 Gal4-RORgamma UAS-luciferase reporter, 20 h; Potency, µM (top dose mostly 53.6 µM), for the others: top-dose activity change, negative = inhibition, hits mostly inhibitors; hit rate 5.4% among 310,000; AID 2551; note: potency is the fitted concentration of half-maximal effect; nearly all actives have a fitted effect of over 60% in size
Target sequence (P51450 whole entry, looked up, the tested form may be a part): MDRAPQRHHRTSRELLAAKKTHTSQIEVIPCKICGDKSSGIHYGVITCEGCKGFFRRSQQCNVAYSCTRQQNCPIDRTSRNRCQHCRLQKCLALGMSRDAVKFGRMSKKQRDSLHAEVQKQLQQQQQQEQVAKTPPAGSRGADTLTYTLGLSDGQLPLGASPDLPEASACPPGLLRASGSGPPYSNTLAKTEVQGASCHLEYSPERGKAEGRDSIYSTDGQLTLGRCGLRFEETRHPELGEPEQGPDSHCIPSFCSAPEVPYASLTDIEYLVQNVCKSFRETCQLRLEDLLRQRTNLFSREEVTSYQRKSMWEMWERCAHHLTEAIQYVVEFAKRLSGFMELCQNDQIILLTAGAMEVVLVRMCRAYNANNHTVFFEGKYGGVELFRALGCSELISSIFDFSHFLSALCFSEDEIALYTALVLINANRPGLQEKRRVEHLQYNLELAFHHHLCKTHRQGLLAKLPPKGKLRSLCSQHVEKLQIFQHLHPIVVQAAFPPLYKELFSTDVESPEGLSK
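Using a luciferase readout, inhibitors were identified by reduced reporter activity in Drosophila cells coexpressing a copper-inducible Gal4–ROR gamma fusion and UAS-driven Photinus luciferase, incubated 20 hr after 700 uM copper sulfate.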
TDP1 cell noCPT = qHTS for Inhibitors of human tyrosyl-DNA phosphodiesterase 1 (TDP1): qHTS in cells in absence of CPT; DT40 Tdp1-/- hTDP1 cells, no CPT, ATP luminescence, 48 h; Potency, µM (doses to about 46.2 µM), inactives show at the highest dose activity change, negative = growth inhibition, most hits filed as inhibitors; hit rate 15% among 420,000; AID 686978, 2013; note: potency is the fitted concentration of half-maximal effect; nearly all actives have a fitted effect of over 55% in size
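Camptothecin absent (DMSO only). Human TDP1-complemented DT40 knockout cells, 400 cells/well, 37 °C for minimum 48 hr; ATP measured via CellTiter-Glo, 30 min dark incubation, luminescence.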
An asterisk follows results filed as active; ? = inconclusive; nt = not tested or not shown. Rows were chosen to be rich in hits. Some 21% of all compounds tested hit in one or more screens of this group. Unless noted, calls come from the whole dose curve; as a rule, active = well fitted curve in the direction sought with a large enough effect; inconclusive = small, poorly fitted or top-dose-only effect, or another doubt; inactive = no such curve, though single readings can be large; an effect the other way counts as inactive or inconclusive. % is set by controls: 0 for no effect and ±100 for the full control effect.

SMILES	IL1B secr inh	DT40 TDP1 CPT	ELG1 repair inh	VP16 counter	RORg inh	TDP1 cell noCPT
O=C(c1ccccc1)N1CCN(C2c3cccc4cccc(c34)C2NS(=O)(=O)c2ccccc2)CC1 (configuration not stated)	-5.1	?	?	-10.9%	-14.9%	?
O=c1c(-c2ccc(Cl)cc2)nc2cnc(N3CCOCC3)nc2n1C1CC1	nt	-3.5%	nt	0.4%	-17.2%	11.5%
C=C1CCN(C(Cc2ccccc2)C(=O)N2CCOCC2)S(=O)(=O)c2ccccc21 (configuration not stated)	nt	nt	nt	15.1%	2.3%	nt
NC(=O)CCC(C(=O)O)N1C(=O)C2C3CCC(C3)C2C1=O (configuration not stated)	7.7	-1.8%	nt	nt	nt	-0.4%
C#CCN(Cc1ccco1)C(=O)c1ccc(OC2CCN(Cc3ccccn3)CC2)cc1	-13.4	18.4µM*	nt	nt	nt	?
O=S(=O)(NCc1ccccn1)c1ccccn1	27.9	4.9%	14.5%	-0.9%	11.2µM*	2.8%
CCN(c1ccccc1)S(=O)(=O)c1cc(C(=O)OC2CCOC2=O)ccc1C (configuration not stated)	30.9	-7.3%	13.1%	nt	nt	20.5%
CN1CCN(C(c2ccc(Cl)cc2)c2cc(Cl)c3cccnc3c2O)CC1 (configuration not stated)	-64.2*	?	20.6%	1.41µM*	3.16µM*	16.4µM*
COc1ccc(CSc2nnc3[nH]c(=O)cc(N)n23)cc1	8.4	3.6%	-9.6%	0.2%	29.5%	-6.8%
Nc1ncnc2c1ncn2COC(CO)CO	nt	0.316µM*	nt	nt	nt	0.708µM*
CCOC(=O)C1=C(N)N2C(=O)C(C)SC2=C(C(=O)OCC)C1c1ccc(O)cc1 (configuration not stated)	34.1	-10.0%	?	7.4%	-16.6%	-14.3%
Cc1c(O)ccc(C(=O)CN2CCN(c3ccccc3F)CC2)c1O	11.9	?	3.6%	-9.6%	10.5%	23.1µM*
COc1ccccc1/C=N/N1C(=O)C(CC(=O)Nc2ccc([N+](=O)[O-])cc2OC)SC1=Nc1cccc(C)c1C (configuration not stated)	nt	nt	5.8µM*	-3.1%	?	nt
COc1ccc(N2CCN(C(=O)C3CCN(S(=O)(=O)c4cccc5nonc45)CC3)CC2)cc1	nt	?	nt	nt	nt	16.4µM*
CCN(c1ccccc1)S(=O)(=O)c1ccc(OCc2c(C)noc2C)cc1	20.0	-14.5%	-10.0%	7.0%	-6.1%	-10.1%
Cc1noc(C)c1COc1ccc(C(=O)NCc2cccs2)cc1	-98.8*	-6.9%	11.4%	nt	nt	-23.4%
COc1ccc(-n2nc3ccc(NC(=O)c4c(OC)cccc4OC)cc3n2)cc1	nt	16.4µM*	nt	nt	nt	14.6µM*
CCc1cc(C(=O)Nc2cc(Cl)ccc2N2CCN(C)CC2)sc1C	-10.0	?	1.5%	nt	nt	23.1µM*
CCNC(=S)Nc1ccc(C)c(Cl)c1	-5.0	-12.5%	-0.1%	?	7.08µM*	-21.5%
CC(NCC(=O)Nc1cc(S(=O)(=O)N2CCOCC2)ccc1Cl)c1ccc(Cl)cc1Cl (configuration not stated)	-52.2*	?	?	nt	nt	23.1µM*
COc1ccc(C(=O)C[n+]2ccc3c(c2)nc(-c2ccccc2)n3C)cc1	-22.5	11.6µM*	-7.6%	-7.1%	31.9%	8.2µM*
CC1Cc2ccccc2N1C(=O)C1CCN(S(=O)(=O)c2cccs2)CC1 (configuration not stated)	-66.8*	?	?	-2.7%	22.2%	-10.7%
COc1cc(-c2nnc(NC(=O)CCS(=O)(=O)c3ccccc3)o2)cc(OC)c1OC	-54.7*	16.4µM*	?	nt	nt	14.6µM*
CC(=O)c1cc(-c2ccc(F)cc2)n(CCC(=O)Nc2cc(C)[nH]n2)c1C	-16.9	8.9%	9.5%	0.1%	-23.0%	-22.3%
Cc1nn(-c2ccccc2)c(Cl)c1C(=O)N(C)CC(=O)Nc1cccc(F)c1	-16.5	?	-18.5%	nt	nt	?
SMILES	IL1B secr inh	DT40 TDP1 CPT	ELG1 repair inh	VP16 counter	RORg inh	TDP1 cell noCPT
Cc1ccc(NC(=O)c2ccccc2OCC(=O)c2ccccc2)cc1	-24.5	?	-7.3%	12.6%	25.2%	?
CC(=O)c1ccc(OCCCOc2cccc3cccnc23)cc1	-69.8*	?	13.3%	27.2%	?	?
Cn1cccc1C(=O)NCC(c1ccco1)N1CCCCC1 (configuration not stated)	9.6	7.7%	?	nt	nt	-19.2%
CCCC(=O)OC1(C(=O)CO)CCC2C3CCC4=CC(=O)CCC4(C)C3C(O)CC21C (configuration not stated)	nt	nt	nt	-1.1%	9.9%	nt
CCOc1ccc(NC(=O)CNC(=O)c2nn(-c3ccc(OC)c(OC)c3)c(=O)c3ccccc23)cc1	-2.0	-23.1%	-18.0%	-6.3%	-1.2%	-24.6%
N#CC12COC3(CCCCC3C1(C#N)C#N)OC2=N (configuration not stated)	-20.6	2.31µM*	0.0%	2.2%	26.8%	2.59µM*
COc1ccccc1-c1ccc2ncnc(N(C)Cc3ccco3)c2c1	nt	?	nt	?	14.2%	?
COc1ccc(-n2cc(-c3ccc(Br)cc3)[nH]c2=S)cc1	2.4	0.9%	17.4%	-14.1%	1.78µM*	-13.1%
O=C1c2cccc(OCC(=O)N3CCCc4ccccc43)c2CCN1Cc1ccc(Br)cc1	-22.3	18.4µM*	18.4µM*	-28.3%	?	18.4µM*
COc1ccc(OC)c(NC(=O)c2nnn(Cc3ccccc3C)c2N)c1	-19.4	?	11.2µM*	-21.1%	-13.5%	?
Clc1ncnc2scc(-c3ccccc3)c12	-70.4*	?	2.5%	-5.6%	?	?
CC(=O)N1CCC(C(=O)Nc2nnc(C(C)C)s2)CC1	nt	16.3%	nt	nt	nt	13.9%
Cc1cccc(OCC(=O)N(Cc2ccc(C(C)(C)C)cc2)Cc2ccco2)c1	nt	20.6µM*	nt	nt	nt	10.3µM*
Cc1ccc(-c2noc(CN(C(=O)Cc3ccccc3)C(C)C)n2)cc1	-10.3	?	-7.2%	17.1%	9.8%	?
CCOc1ccc2nc3cc(NCc4ccc(OC)cc4)ccc3c(N)c2c1	-9.4	14.6µM*	-17.5%	?	33.7%	20.6µM*
Cc1ccc(-n2nc3c(=O)n(CCCC(=O)NCc4ccco4)nc(C)c3c2C)cc1	-8.3	?	-1.1%	-3.3%	7.6%	-13.2%
CC(C)(CO)[C@@H](O)C(=O)NCCC(=O)NCCSSCCNC(=O)CCNC(=O)[C@H](O)C(C)(C)CO	nt	14.2%	nt	-1.8%	7.1%	13.2%
